In ChEMBL document CHEMBL3988442, “University of Dundee, Small-Polar-MMV Screening Library” (2021):

Each compound was assayed against AMP-activated protein kinase, AMPK (Homo sapiens) (UniProt P54646+O43741+P54619+Q9UGJ0+Q9Y478+Q13131+Q9UGI9) (assay: AMP-dependent Kinase enzyme assay. An in vitro enzyme assay that detects ADP turnover that is directly proportional to AMPK activity. This uses naive AMPK that is activated during the assay with MK-8722). Conditions: 30 µM.
Assay type: functional
Design: scale not given: direction of the effect not stated beside the values

Compared with `CC(C)n1ccc(C(=O)OCC2CC(=O)N(Cc3ccccc3)C2)n1` (stereo not given), `Cc1cc(=O)n(CCNC(=O)c2ccccc2Cl)cn1` is lower in Percent Effect: 7.89% for the first, -4.73% for the second.

Going from `CN(C)Cc1cn(-c2ccccc2C(=O)NCCC2CCCN2C)cn1` (stereo not given) to `Cc1cc(NC(=O)N2CCC[C@@H]2CO)nn1-c1ccccc1Cl`, the Percent Effect rises from -16.8% to 3.2%.

Compared with `Cc1cc(C)c(C(=O)N(C)CCN(C)C(=O)c2[nH]c(C)cc2C)[nH]1`, `Cc1cc(CN(C)C(=O)c2cc(COc3ccccc3)[nH]n2)n[nH]1` is higher in Percent Effect: -2.87% for the first, 1.22% for the second.

First: O=C(C1CCCO1)N1CCC(Cn2cc(C3CCCC3)nn2)CC1 (stereo not given)
Second: Cc1cc(C)n(CC2CCN(CC(O)CN3CCOCC3)CC2)n1 (stereo not given)
The Percent Effect of the first is higher: 3.98% for the first, -1.36% for the second.

Going from `Cc1ccc(C(=O)NC2CCN(C)CC2)cc1N(C)S(C)(=O)=O` to `COc1ccc(NC(=O)c2cnc(C3CCN(C)CC3)nc2C)cc1`, the Percent Effect rises from -1.82% to 3.65%.

Going from `Cc1ccccc1C(=O)NCC(=O)NCc1ccccn1` to `O=C(NC1CCCN(Cc2c(F)cccc2F)C1)c1cnccn1` (stereo not given), the Percent Effect falls from 17.3% to 6.06%.

Going from `Cc1ccc(F)c(C(=O)Nc2c(C(N)=O)n[nH]c2C)c1` to `O=C(Nc1ccc(F)cc1F)NC1(CO)CCOCC1`, the Percent Effect falls from 9.84% to 4.61%.

First: O=C(CN1CC(c2nc(C3CC3)no2)C1)NCc1ccc(F)cc1
Second: O=C(c1cc(C2CC2)nc2onc(-c3ccccc3)c12)N1CC(O)C1
The Percent Effect of the first is higher: 3.03% for the first, 2.65% for the second.

`COc1cccc2ccc(N3CCC(O)(c4ccc(C)cn4)CC3)nc12` and `Cc1cccc(-c2nccnc2C2CCCN(C)C2)c1` (stereo not given) are the same in Percent Effect: 11.8% for the first, 11.8% for the second.

Going from `CC1(C)Cc2nc(C(C)(C)C)ncc2C(NC(=O)Cc2nnn[nH]2)C1` (stereo not given) to `Cn1ncc2c(NC3CCC3)nc(-c3ccncc3)nc21`, the Percent Effect rises from -20.8% to 87.5%.

Compared with `CN(Cc1cc[nH]n1)C(=O)c1ccc2c(c1)nc(N1CC[C@H](O)C1)n2C`, `CCc1nc(CCNS(=O)(=O)c2cccc(C(=O)N(C)CC)c2)cs1` is lower in Percent Effect: 19.9% for the first, 1% for the second.

First: CC(C(=O)NCc1ccc2c(c1)OCCO2)n1cncn1 (stereo not given)
Second: CN(Cc1ccc(F)c(F)c1)Cc1cc2c(cc1Br)OCCO2
The Percent Effect of the first is lower: -8.38% for the first, -7% for the second.

Going from `COc1ccc(CC(C)Nc2cccc(SC)c2)cc1` (stereo not given) to `CC1(C)OC(=O)N(CCOc2ccc(F)cc2)C1=O`, the Percent Effect rises from -5.64% to 5.04%.

Compared with `Cc1ccc(-c2noc(C3CCN3C(=O)c3c(C)noc3C)n2)s1` (stereo not given), `Cc1nn(C)c2nc(N(Cc3nccs3)C3CC3)sc12` is lower in Percent Effect: 5.86% for the first, 1.18% for the second.

Going from `Cc1ccc(-n2cc(CN3CCOCC(CN(C)C)C3)cn2)cc1C` (stereo not given) to `Cn1nccc1CN1CCOC(c2ccc(-c3cncnc3)cn2)C1` (stereo not given), the Percent Effect rises from 8.42% to 9.64%.

Compared with `CC(NC(=O)C1CC1)C(=O)N(C)Cc1ccsc1` (stereo not given), `CC(NC(=O)C1CCCCC1)c1cc(O)nc(-c2cccnc2)n1` (stereo not given) is higher in Percent Effect: -1.9% for the first, 5.58% for the second.

Going from `O=C1CC2(CCN(Cc3ccc(-c4ccccc4)s3)C2)C(=O)N1` (stereo not given) to `O=C(Nc1cn[nH]c1)NC1CCN(c2ccccc2OC(F)F)C1` (stereo not given), the Percent Effect falls from 84.9% to -1.4%.

Compared with `Cc1nn(C)c(C)c1C1COCCN1C(=O)NC1CC1` (stereo not given), `Cc1c(NCCO)cccc1OC1CCCC1` is lower in Percent Effect: -1.36% for the first, -6.27% for the second.

Going from `CCOCCN1CCN(c2ncccc2C#N)CC1CC` (stereo not given) to `CCC(=O)c1cccc(S(=O)(=O)NC(C)C#N)c1` (stereo not given), the Percent Effect falls from 4.43% to -2.44%.

First: COc1cc(C)c(S(=O)(=O)CC(=O)N(C)C2CC2)cc1OC
Second: CO[C@@H]1CC[C@@H](NC(=O)CCc2ccc(Cl)cc2)[C@H]1O
The Percent Effect of the first is lower: 2.73% for the first, 8.1% for the second.
